The source of these data is PubChem BioAssay.

Unmarked numbers belong to inactive results. Calls of active or inactive are those of the source.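 The calls were made as follows: active = fluorescence slope higher than the sample average by over 3 SD (cut at about -0.22 in these data, passing the limit was not always enough); inactive = the rest.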

For this assay, the target named is Voltage-gated potassium channel subunit beta-2 (Rattus norvegicus) (UniProt P62483). In words: KvBeta enzyme negative modulators, primary screen, biochemical, NADPH fluorescence (AID 622).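 Also: slope of raw intensity against log time taken from 70 to 1610 s.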 The note with it: recombinant KvBeta, 4-cyanobenzaldehyde reduction, at 10 µM, active compounds read high.
Sequence of Voltage-gated potassium channel subunit beta-2 (Rattus norvegicus) (P62483 whole entry, looked up): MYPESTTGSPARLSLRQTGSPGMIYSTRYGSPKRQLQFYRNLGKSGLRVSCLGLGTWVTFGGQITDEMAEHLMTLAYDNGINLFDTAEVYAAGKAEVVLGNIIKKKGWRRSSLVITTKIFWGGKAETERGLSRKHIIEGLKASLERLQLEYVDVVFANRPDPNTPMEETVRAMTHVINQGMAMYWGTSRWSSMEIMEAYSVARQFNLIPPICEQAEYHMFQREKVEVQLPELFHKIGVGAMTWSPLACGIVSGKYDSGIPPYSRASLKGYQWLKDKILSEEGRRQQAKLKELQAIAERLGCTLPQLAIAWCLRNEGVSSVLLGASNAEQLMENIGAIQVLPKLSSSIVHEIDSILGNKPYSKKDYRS
Take `CCCn1c2c(c(O)c(C(=O)Nc3ccc(C)cn3)c1=O)CCCC2`: the fluorescence slope was -0.546. `CCCC1(C(=O)OCC)NC(c2ccc(N(C)C)cc2)C2C(=O)N(c3ccccc3)C(=O)C21` (stereo not given): the fluorescence slope was -0.465. The same measure for `COc1cc(C2C(C(=O)c3ccc(C)o3)=C(O)C(=O)N2c2cc(C)on2)cc(Br)c1O` (stereo not given): -0.518. Next, `CCCCc1cc(=O)oc2c(CN3CCCC3)c(O)c(Cl)cc12`: -0.00586 (active). As to `Cc1ccccc1-c1nc(CN2CCC(C(=O)NCc3cccnc3)CC2)c(C)o1`, the fluorescence slope is -0.476. The same measure for `O=C(Nc1ccc(Cc2ccncc2)cc1)C1CC1`: -0.605; for `Nc1cc(C(=O)O)ccc1Nc1ccc(F)c(F)c1`: -0.44; for `CSc1nc2c(ccc3ccccc32)o1`: -0.566. As for `CCCCSc1nc2c(cnn2-c2ccc(Cl)cc2)c(=O)[nH]1`, the fluorescence slope is -0.426. Consider `CC(NO)C(C)(C)NO` (stereo not given), for which the fluorescence slope is -0.493. The same measure for `CCCCOc1ccc(C(=O)Nc2ccc(N3CCN(C(=O)C(C)C)CC3)cc2)cc1`: -0.44. The same measure for `O=c1[nH]c2ccccc2nc1NCCN1CCOCC1`: -0.553; for `CCOC(=O)c1ccccc1NC(=O)COC(=O)C1=COCCO1`: -0.286.

For `COCCCNC(=O)C(Cc1ccccc1)NS(=O)(=O)c1ccc2c(c1)c(=O)n(C)c(=O)n2C` (stereo not given), the fluorescence slope was -0.468. The same measure for `Cc1nc2cc(CO)ccc2n1C`: -0.589; for `NCC(O)COc1ccc2c(c1)OCO2` (stereo not given): -0.551. The same measure for `Nc1nc2sc3c(c2c(=O)s1)CCCC3`: -0.525; for `COc1cccc(OC)c1C(=O)N1CCN(S(=O)(=O)c2ccccc2)CC1`: -0.531. As for `COc1ccc(C(NC(=O)c2ccco2)c2ccc(OC)c(OC)c2)cc1` (stereo not given), the fluorescence slope was -0.326. Next, `O=C(O)C1CC(=O)N(c2ccc(OCc3ccccc3Cl)cc2)C1` (stereo not given): -0.644; `O=C(CCSc1nnc(-c2ccncc2)o1)Nc1ccccc1`: -0.512; `CCNS(=O)(=O)c1c(C)cc(N2CCCC2=O)cc1C`: -0.438. Consider `CN(C)C(CNc1nnnn1-c1ccccc1)c1ccco1` (stereo not given), for which the fluorescence slope was -0.584. For the molecule `Cn1c(-c2ccccc2)c(CCO)c2ccccc21`, the fluorescence slope was -0.559. The same measure for `CCOC(=O)C1C(=O)NC(SCC(=O)Nc2nccs2)=C(C#N)C1c1ccccc1OCC` (stereo not given): -0.454; for `c1ccc2nc(-c3nc4ccccc4[nH]3)ccc2c1`: -0.551; for `COc1cc(-c2nc(S(=O)(=O)c3ccccc3)c(N3CCOCC3)o2)cc(OC)c1OC`: -0.471. Next, `O=C(N1CCN(Cc2ccccc2)CC1)C12CC3CC(CC(C3)C1)C2`: -0.327.

For `CC(=O)c1c(NCCc2ccccc2)cc(C)oc1=O`, the fluorescence slope was -0.259. The same measure for `O=C(NCCCN1CCN(CCCNC(=O)c2ccc(F)cc2)CC1)c1ccc(F)cc1`: -0.528; for `C=CCn1c(SCc2cc(=O)n3ccsc3n2)nnc1C1CCCCC1`: -0.561. `Oc1c(Cl)cc(Cl)c2c1NCCC2`: the fluorescence slope was -0.466. In the case of `CN(C)S(=O)(=O)c1ccc2c(c1)C(CC(=O)O)OC2=O` (stereo not given), the fluorescence slope was -0.511. The same measure for `COc1cc(OC)cc(-n2nnnc2SCC(=O)N2CCCC2)c1`: -0.622. On to `CCC(=O)N1CCc2cc(Br)cc(S(=O)(=O)C3(C(=O)OC)CC3)c21`, for which the fluorescence slope is -0.554. As for `COC(=O)C(C)Sc1nc2c(c(=O)n(C)c(=O)n2C)n1Cc1cccc(C)c1` (stereo not given), the fluorescence slope was -0.553.

With `Cn1c(SCc2ccc3c(c2)OCO3)nnc1-c1ccccc1`, the fluorescence slope is -0.526. Next, `Cc1nn(-c2ccc(F)cc2)c(C)c1NS(=O)(=O)c1ccc(Cl)cc1`: -0.382; `CC1(C)OC(=O)C(=CNc2ccccc2)C(=O)O1`: -0.617; `CCCCCn1c(CN(C)Cc2ccccc2)nc2c1c(=O)n(C)c(=O)n2C`: -0.46.
